Data: PubChem BioAssay
Activity calls are given as the source filed them.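 The calls were made as follows, unless noted: active = inhibition at or above 50% at 10 µM; inactive = inhibition below 50%.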

How the values were obtained:
[1] = inhibitors of TNFa-induced NFkB p65 translocation, primary screen, imaging, HUVEC, MLSMR starter and 10KST1 sets (AID 438;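 active = inhibition above 20% together with a positive visual image hit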;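 also: compound added about 3h40 before a 20 min TNFalpha stimulation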;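 as to inhibition: signal is the nuclear over cytoplasmic p65 intensity ratio per well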); conditions: HUVEC TNFa-induced p65 nuclear translocation; cell count: measured here: nuclei count (cytotoxicity indicator), at 2.08 µM; inhibition: at 2 µM, stronger effect = higher value, 0% TNFa-plus-vehicle, 100% no-TNFa wells
[2] = reduction of polyQ htt aggregates in cells – imaging, exon1htt(103Q)mCFP cells, high-content imaging, primary screen (AID 483;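 active = visual image review flags a hit and inhibition of aggregation exceeds 20%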;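 also: compound exposure lasted 3 days before fixation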;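 as to nuclei count: percent of the per-plate median nuclei count of sample wells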); conditions: exon1htt(103Q)mCFP cell line, aggregate imaging, at 2 µM; inhibition of aggregation: stronger effect = higher value; nuclei count: measured here: cell count, toxicity
[3] = endothelial E-selectin expression blockers – imaging, HUVEC, immunofluorescence, MLSMR starter and 10KST1 sets, primary screen (AID 487;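 active = visually confirmed hit in the image check and inhibition above 20%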;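 as to inhibition: signal is fraction of cell area covered by stained E-selectin grains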;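 as to nuclei count: 100% = median nuclei count of all wells on the same plate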); conditions: HUVEC TNFalpha-induced E-selectin immunofluorescence imaging, at 2 µM; inhibition: stronger effect = higher value; nuclei count: measured here: cell number, toxicity
[4] = molecular target: Voltage-gated potassium channel subunit beta-2 (Rattus norvegicus) (UniProt P62483); experiment: inhibitors of rat Kvbeta2 reductase activity – biochemical, NADPH fluorescence, primary screen (AID 622;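 active = fluorescence slope higher than the sample average by over 3 SD, cut at about -0.22 in these data, passing the limit was not always enough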;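 also: slope of raw intensity against log time taken from 70 to 1610 s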); conditions: recombinant KvBeta, 4-cyanobenzaldehyde reduction, at 10 µM, stronger effect = higher value
[5] = molecular target: Voltage-gated potassium channel subunit beta-2 (Rattus norvegicus) (UniProt P62483); experiment: enhancers of rat Kvbeta2 NADPH turnover – biochemical, NADPH fluorescence, primary screen (AID 623;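 active = NADPH fluorescence slope more negative than the mean of all samples by about 3 SD, 99.7% confidence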;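 also: fluorescence intensity change per second fitted from 20 to 320 s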); conditions: Recombinant KvBeta, NADPH fluorescence decrease slope, 10 min; at 10 µM; stronger effect = lower value
[6] = molecular target: Alpha-2C adrenergic receptor (Homo sapiens) (UniProt P18825); experiment: compounds altering alpha2C-coupled GIRK flux – cell-based, HEK293 alpha2C/GIRK1/2, thallium flux, primary screen (AID 624;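 active = fluorescence slope after compound addition differing from the mean of all screened samples at 99.7% confidence, in either direction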;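 also: slope of fluorescence ratio to pre-addition baseline per second over 15 to 24 s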); conditions: thallium flux BTC fluorescence, at 10 µM, actives lie on both sides
[7] = blockers of RIG-like receptor reporter activation – cell-based, Sendai virus stimulus, luciferase, 10K MLSCN set, TLR/RLR signaling modifier project, primary screen (AID 602276); conditions: HEK293 RL24 IRF3 luciferase reporter, at 10 µM, stronger effect = higher value;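 also: firefly luciferase from ISG56 promoter only with Renilla not read in this screen; 0% = Sendai virus plus DMSO and 100% = medium plus DMSO without virus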
[8] = TLR3 IRF3 reporter activation blockers – cell-based, poly I:C stimulus, luciferase, 10K MLSCN set, primary screen (AID 602277;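 active = inhibition of the reporter signal at or above 50%; inactive = inhibition below 50%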); conditions: HEK293-TLR3 RL24 IRF3 luciferase reporter, at 10 µM, stronger effect = higher value

Chain of Alpha-2C adrenergic receptor (Homo sapiens) (P18825 whole entry, looked up): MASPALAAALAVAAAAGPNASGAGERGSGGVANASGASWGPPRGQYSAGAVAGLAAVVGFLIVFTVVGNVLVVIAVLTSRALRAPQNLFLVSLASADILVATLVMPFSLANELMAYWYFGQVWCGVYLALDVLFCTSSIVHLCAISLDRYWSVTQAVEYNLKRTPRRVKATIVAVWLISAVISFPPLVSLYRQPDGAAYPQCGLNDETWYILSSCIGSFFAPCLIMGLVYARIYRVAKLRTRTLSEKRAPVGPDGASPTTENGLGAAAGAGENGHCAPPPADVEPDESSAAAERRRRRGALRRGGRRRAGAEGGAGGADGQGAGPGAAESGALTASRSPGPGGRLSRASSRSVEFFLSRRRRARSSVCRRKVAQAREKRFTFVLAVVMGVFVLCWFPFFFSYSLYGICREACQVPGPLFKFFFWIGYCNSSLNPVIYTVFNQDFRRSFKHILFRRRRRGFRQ
Chain of Voltage-gated potassium channel subunit beta-2 (Rattus norvegicus) (P62483 whole entry, looked up): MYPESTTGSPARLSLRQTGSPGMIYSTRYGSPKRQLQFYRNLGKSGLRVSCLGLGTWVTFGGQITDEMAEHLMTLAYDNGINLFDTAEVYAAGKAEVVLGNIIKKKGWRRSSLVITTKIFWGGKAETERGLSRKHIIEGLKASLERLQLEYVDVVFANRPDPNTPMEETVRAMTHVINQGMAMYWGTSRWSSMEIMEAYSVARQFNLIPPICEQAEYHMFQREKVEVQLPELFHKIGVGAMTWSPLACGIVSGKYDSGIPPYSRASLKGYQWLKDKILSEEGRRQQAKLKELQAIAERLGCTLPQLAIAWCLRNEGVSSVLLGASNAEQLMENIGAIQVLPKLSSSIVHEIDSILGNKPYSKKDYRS

**Q.** With `CC1=C(C(=O)NCc2ccccc2)C(c2ccccc2OCC(N)=O)NC(=O)N1` (stereo not drawn) as the molecule, how does the cell count [1] read?
**A.** Its cell count is 355.

**Q.** And the inhibition [1]?
**A.** The inhibition was -8.1% (inactive).

**Q.** And the inhibition of aggregation [2]?
**A.** The inhibition of aggregation was 14.3% (inactive).

**Q.** And the nuclei count [2]?
**A.** Its nuclei count is 96.4%.

**Q.** What about the inhibition [3] of the same molecule?
**A.** Its inhibition is -16.7% (inactive).

**Q.** What about the nuclei count [3] of the same molecule?
**A.** Its nuclei count is 98.2%.

**Q.** And the fluorescence slope [4]?
**A.** Its fluorescence slope is -0.428 (inactive).

**Q.** And the NADPH fluorescence slope [5]?
**A.** Its NADPH fluorescence slope is 7.3e-06 (inactive).

**Q.** And the slope [6]?
**A.** Its slope is 0.00981 (inactive).

**Q.** And the inhibition [7]?
**A.** Its inhibition is 6.63% (inactive).

**Q.** And the inhibition [8]?
**A.** Its inhibition is 14.9% (inactive).

**Q.** With `CCOC(=O)CN1CC23C=CC(O2)C(C(=O)Nc2ccc(C(C)=O)cc2)C3C1=O` (stereo not drawn) as the molecule, how does the cell count [1] read?
**A.** Its cell count is 813.

**Q.** What about the inhibition [1] of the same molecule?
**A.** The inhibition was -6.9% (inactive).

**Q.** What about the inhibition of aggregation [2] of the same molecule?
**A.** The inhibition of aggregation was -2.6% (inactive).

**Q.** And the nuclei count [2]?
**A.** Its nuclei count is 127%.

**Q.** What about the inhibition [3] of the same molecule?
**A.** The inhibition was -18.4% (inactive).

**Q.** What about the nuclei count [3] of the same molecule?
**A.** The nuclei count was 127%.

**Q.** What about the fluorescence slope [4] of the same molecule?
**A.** The fluorescence slope was -0.574 (inactive).

**Q.** What about the NADPH fluorescence slope [5] of the same molecule?
**A.** The NADPH fluorescence slope was -2.3e-05 (inactive).

**Q.** And the slope [6]?
**A.** Its slope is 0.00637 (inactive).

**Q.** What about the inhibition [7] of the same molecule?
**A.** The inhibition was -3.34% (inactive).

**Q.** What about the inhibition [8] of the same molecule?
**A.** The inhibition was 7.25% (inactive).

**Q.** What does the source list for `CC1(C)CC(=O)C=C(Nc2ccc(OCC(F)(F)C(F)F)cc2)C1`?
**A.** cell count [1]: 362; inhibition [1]: -0.3% (inactive); inhibition of aggregation [2]: -25.2% (inactive); nuclei count [2]: 110%; inhibition [3]: -43% (inactive); nuclei count [3]: 116%; fluorescence slope [4]: -0.324 (inactive); NADPH fluorescence slope [5]: -1.5e-05 (inactive); slope [6]: 0.00531 (inactive); inhibition [7]: -8.49% (inactive); inhibition [8]: -18.3% (inactive)

**Q.** With `Cc1cccc(N=C2NC(=O)CS2)c1C` as the molecule, how does the cell count [1] read?
**A.** Its cell count is 333.

**Q.** What about the inhibition [1] of the same molecule?
**A.** The inhibition was -0.6% (inactive).

**Q.** What about the inhibition of aggregation [2] of the same molecule?
**A.** The inhibition of aggregation was -5.7% (inactive).

**Q.** What about the nuclei count [2] of the same molecule?
**A.** The nuclei count was 109%.

**Q.** And the inhibition [3]?
**A.** Its inhibition is 3.7% (inactive).

**Q.** What about the nuclei count [3] of the same molecule?
**A.** Its nuclei count is 93.9%.

**Q.** And the fluorescence slope [4]?
**A.** Its fluorescence slope is -0.499 (inactive).

**Q.** What about the NADPH fluorescence slope [5] of the same molecule?
**A.** The NADPH fluorescence slope was -3.3e-05 (inactive).

**Q.** And the slope [6]?
**A.** The slope was 0.00501 (inactive).

**Q.** What about the inhibition [7] of the same molecule?
**A.** Its inhibition is 20.6% (inactive).

**Q.** And the inhibition [8]?
**A.** Its inhibition is 22.9% (inactive).

**Q.** Which cell count [1] does the source give for `CC(=O)Nc1nc(=S)ss1` here?
**A.** Its cell count is 568.

**Q.** What about the inhibition [1] of the same molecule?
**A.** The inhibition was -7.2% (inactive).

**Q.** And the inhibition of aggregation [2]?
**A.** Its inhibition of aggregation is 1.3% (inactive).

**Q.** And the nuclei count [2]?
**A.** Its nuclei count is 60.9%.

**Q.** And the inhibition [3]?
**A.** The inhibition was -28.4% (inactive).

**Q.** And the nuclei count [3]?
**A.** Its nuclei count is 120%.

**Q.** What about the fluorescence slope [4] of the same molecule?
**A.** Its fluorescence slope is -0.486 (inactive).

**Q.** What about the NADPH fluorescence slope [5] of the same molecule?
**A.** Its NADPH fluorescence slope is -2.6e-05 (inactive).

**Q.** What about the slope [6] of the same molecule?
**A.** Its slope is 0.00751 (inactive).

**Q.** And the inhibition [7]?
**A.** The inhibition was 10.3% (inactive).

**Q.** What about the inhibition [8] of the same molecule?
**A.** The inhibition was 14.9% (inactive).

**Q.** Which results are given for `Cc1ccc2c(c1)C1CCCC3C1N2CC(=O)N3Cc1ccccc1` (stereo not drawn)?
**A.** cell count [1]: 331; inhibition [1]: -7.1% (inactive); inhibition of aggregation [2]: -7.3% (inactive); nuclei count [2]: 81.8%; inhibition [3]: -136% (inactive); nuclei count [3]: 131%; fluorescence slope [4]: -0.498 (inactive); NADPH fluorescence slope [5]: -3.8e-05 (inactive); slope [6]: 0.00336 (inactive); inhibition [7]: 7.59% (inactive); inhibition [8]: -11.1% (inactive)

**Q.** What does the source list for `Cc1ccc(-c2noc(CN3CCN(c4ccccc4F)CC3)n2)cc1`?
**A.** cell count [1]: 468; inhibition [1]: -2.6% (inactive); inhibition of aggregation [2]: -0.3% (inactive); nuclei count [2]: 84.1%; inhibition [3]: -30.6% (inactive); nuclei count [3]: 101%; fluorescence slope [4]: -0.556 (inactive); NADPH fluorescence slope [5]: -3.7e-05 (inactive); slope [6]: 0.00746 (inactive); inhibition [7]: 14.7% (inactive); inhibition [8]: 39% (inactive)

**Q.** For `COCCN(Cc1cc2cccc(C)c2[nH]c1=O)C(=O)c1ccccc1`, which cell count [1] is on record?
**A.** Its cell count is 298.

**Q.** What about the inhibition [1] of the same molecule?
**A.** The inhibition was -22.3% (inactive).

**Q.** What about the inhibition of aggregation [2] of the same molecule?
**A.** Its inhibition of aggregation is 3.6% (inactive).

**Q.** What about the nuclei count [2] of the same molecule?
**A.** Its nuclei count is 91.8%.

**Q.** What about the inhibition [3] of the same molecule?
**A.** Its inhibition is -23.9% (inactive).

**Q.** What about the nuclei count [3] of the same molecule?
**A.** The nuclei count was 124%.

**Q.** And the fluorescence slope [4]?
**A.** The fluorescence slope was -0.372 (inactive).

**Q.** What about the NADPH fluorescence slope [5] of the same molecule?
**A.** The NADPH fluorescence slope was -5.9e-05 (inactive).

**Q.** What about the slope [6] of the same molecule?
**A.** The slope was 0.00564 (inactive).

**Q.** And the inhibition [7]?
**A.** Its inhibition is 7.15% (inactive).

**Q.** And the inhibition [8]?
**A.** Its inhibition is 16.3% (inactive).
